Screens from PubChem.
Hits are enriched below; roughly 2.4% of the tested compounds scored in any of these assays.
CHT block: inhibitors of human choline transporter CHT | AID 488975 | hit rate 0.86% among 310,000 | B-score at 10 µM | CHT-expressing cells, membrane potential dye, choline response; active compounds read low;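 active = B-score over 3 SD under the library average, and starting fluorescence ratio not unusually high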;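 note: choline stimulus applied at its EC90 after an EC20 pre-addition; B-score computed on integrated fluorescence ratio after choline addition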
Target sequence (Q9GZV3 whole entry, looked up): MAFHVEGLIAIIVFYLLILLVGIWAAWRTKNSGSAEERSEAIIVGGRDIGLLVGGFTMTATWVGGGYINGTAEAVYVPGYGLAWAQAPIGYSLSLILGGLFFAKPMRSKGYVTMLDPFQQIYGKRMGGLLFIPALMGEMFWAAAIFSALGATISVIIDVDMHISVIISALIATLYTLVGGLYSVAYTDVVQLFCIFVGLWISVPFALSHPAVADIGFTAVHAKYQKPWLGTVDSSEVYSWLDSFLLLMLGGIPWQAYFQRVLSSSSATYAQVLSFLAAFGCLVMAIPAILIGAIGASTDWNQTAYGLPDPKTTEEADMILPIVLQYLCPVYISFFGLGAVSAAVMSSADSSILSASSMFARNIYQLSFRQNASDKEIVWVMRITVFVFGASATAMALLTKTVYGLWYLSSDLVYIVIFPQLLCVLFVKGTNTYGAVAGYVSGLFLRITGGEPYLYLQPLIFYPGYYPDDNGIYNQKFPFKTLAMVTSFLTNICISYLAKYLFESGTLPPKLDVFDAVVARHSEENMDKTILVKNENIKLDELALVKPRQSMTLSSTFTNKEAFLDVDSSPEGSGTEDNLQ
ANO1 block: inhibitors of mouse TMEM16A calcium-activated chloride channel | Q8BHY3 | HEK293 TMEM16A/YFP iodide influx fluorescence, ionomycin | normalized B-score (activity score, 25-100; higher = stronger inhibition) at 10 µM | hit rate 1.2% among 310,000 | AID 588511;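 active = ratio plate-corrected score three or more library SD toward inhibition, starting fluorescence score within five deviations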;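 note: score derived from kinetic fluorescence span divided by baseline fluorescence per well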
CHT allo act: allosteric activators of human choline transporter CHT; B-score at 10 µM; AID 488977; hit rate 0.49% among 310,000; CHT-expressing cells, membrane potential dye, choline EC20; active compounds read high; LV-AA mutant CHT in HEK293 cells;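 active = initial fluorescence not abnormally high and integrated response B-score, plate-corrected, over 3 SD above library mean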
TMEM16A act: activators or potentiators of mouse TMEM16A chloride channel | Q8BHY3 | HEK293 TMEM16A/YFP-H148Q/I152L, iodide quench fluorescence; active compounds read low | B-score at 10 µM | hit rate 0.3% among 340,000 | AID 623877;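 active = fluorescence-ratio B-score plate-corrected deviation score at least 3 library SD below zero, with starting fluorescence score within 5 deviations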;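 note: channel opened by trigger with iodide after compound preincubation; score built on the fluorescence ratio of max minus min over baseline; more negative score means more quench and so TMEM16A activation or potentiation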
* marks the source's active call; other numbers are inactive results; i = inactive; / = no result shown.

SMILES | CHT block | ANO1 block | CHT allo act | TMEM16A act
CN(CC(=O)N1CCCC1)S(=O)(=O)c1ccc(Cl)cc1 | i | i | i | i
COc1cc(-n2nc(C)c3c2OC(N)=C(C#N)C3c2ccccc2)c(Cl)c(Br)c1O (stereo not given) | -10* | i | i | i
Cc1ncoc1C(=O)N1CCc2c([nH]c3ccccc23)C1c1ccccc1F (stereo not given) | i | i | i | i
Cc1ccc(S(=O)(=O)CCC(=O)OCC(=O)c2cc(C)ccc2C)cc1 | i | i | i | i
Cc1nc2sc3c(c2c(=O)o1)CC(C)(C)OC3 | i | i | i | i
O=C(NCCCN1CCOCC1)c1ccccc1 | i | i | i | i
N#Cc1nc(-c2ccc(F)cc2)oc1NCCN1CCOCC1 | i | i | i | i
N#Cc1nc(-c2ccccc2Cl)oc1NCc1ccco1 | i | i | i | -4.73*
CC(C)C(C(=O)NCC1CCCO1)N(C(=O)CNS(=O)(=O)c1ccc(F)cc1)c1ccccc1 (stereo not given) | i | i | i | i
COc1cc(OC)c(NS(=O)(=O)c2cccc(C(=O)OCC(=O)NCC3CCCO3)c2)cc1Cl (stereo not given) | i | i | i | -7.83*
CCOC(=O)C1(Cc2cccc(OC)c2)CCN(CC2CC=CCC2)CC1 (stereo not given) | i | i | i | i
O=C(NCC(=O)c1ccccc1)OCc1ccc([N+](=O)[O-])cc1 | i | i | i | i
CCOC(=O)C(Sc1n[nH]c(N)n1)c1ccccc1 (stereo not given) | i | 25* | i | i
Cc1oc(-c2cccc(C(F)(F)F)c2)nc1CN1CCOCC1 | i | i | i | i
Cc1ccc(C(=O)NC2CCC(C)CC2)o1 (stereo not given) | i | i | i | i
CCCCN(C(=O)C1CSC2(C)CCC(=O)N12)c1c(N)n(Cc2ccccc2)c(=O)[nH]c1=O (stereo not given) | / | / | / | i
c1ccc2c(c1)nc(N1CCCCCC1)c1ccccc12 | i | i | i | i
CCOC(=O)NNC1CC(=O)N(c2ccc(OC)cc2)C1=O (stereo not given) | i | 100* | i | i
Cc1cc(C)nc(/N=C(\N)Nc2ccc(OCc3ccccc3)cc2)n1 | i | 100* | i | -7.78*
O=C(NCc1ccccc1)c1cccc(COc2ccc(Cl)cc2)c1 | i | 25* | i | i
COc1ccc(CNC(=O)C(OC(=O)c2ccco2)c2ccc(OC)cc2)cc1 (stereo not given) | i | i | i | i
O=C(NCCc1ccncc1)Nc1ccccc1 | i | i | i | i
CCN(CC)c1ccc(S(=O)(=O)N2CCOCC2)cc1NC(=O)Nc1ccccc1 | / | / | / | i
COc1ccc(CC(=O)NCc2nnc(SCC(=O)N3CCN(c4ccccc4)CC3)n2C)cc1 | / | / | / | i
COc1ccc(Nc2ccc(C(=O)O)cc2[N+](=O)[O-])cc1 | i | i | i | i
SMILES | CHT block | ANO1 block | CHT allo act | TMEM16A act
O=C(Nc1ccc2nc(-c3ccccc3)oc2c1)c1ccco1 | i | i | i | -13.9*
N#CC(C(=O)NCCc1ccccc1)c1nc2ccccc2nc1N1CCCCC1 (stereo not given) | i | 100* | i | i
COc1ccc(NC(=S)NC(NC(=O)c2cccc3ccccc23)C(Cl)(Cl)Cl)c([N+](=O)[O-])c1 (stereo not given) | i | i | i | -7.41*
CCn1cc(C(=O)OCC(=O)N(C)Cc2ccccc2)c(=O)c2ccc(C)nc21 | i | i | i | i
O=C(Nc1ccccc1Cl)c1ccc(COc2ccc3c(c2)CCC3)cc1 | i | i | i | -7.43*
CCN(CC)S(=O)(=O)c1ccc(C(=O)Nc2ccc(OCC(=O)N3CCOCC3)cc2)cc1 | i | i | i | -11.8*
CCOC(=O)C1(CCOc2ccccc2)CCN(CC=C(C)C)CC1 | i | i | i | i
CC1(c2ccccc2)NC(=O)N(CC(=O)Nc2cc(C(F)(F)F)ccc2N2CCCCC2)C1=O (stereo not given) | / | / | / | i
O=C(NC1CC1)c1cccc(S(=O)(=O)Nc2ccccc2F)c1 | i | i | i | -4.91*
CC(C(=O)Nc1ccc(F)cc1Cl)N1CCN(S(=O)(=O)c2cccs2)CC1 (stereo not given) | / | / | / | -21.1*
